Drawing on ChEMBL document CHEMBL1961873, “Compounds: GSK PKIS; Assays: Nanosyn kinase panel” (2012), this text covers inhibition for 16 compounds.
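Further: mean inhibition of FES from the GSK PKIS kinase inhibitor screening set, assayed by Nanosyn.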

For this experiment, the target named is Tyrosine-protein kinase Fes/Fps (Homo sapiens) (UniProt P07332). The following applies: at 1 µM.
Sequence of Tyrosine-protein kinase Fes/Fps (Homo sapiens) (P07332 whole entry): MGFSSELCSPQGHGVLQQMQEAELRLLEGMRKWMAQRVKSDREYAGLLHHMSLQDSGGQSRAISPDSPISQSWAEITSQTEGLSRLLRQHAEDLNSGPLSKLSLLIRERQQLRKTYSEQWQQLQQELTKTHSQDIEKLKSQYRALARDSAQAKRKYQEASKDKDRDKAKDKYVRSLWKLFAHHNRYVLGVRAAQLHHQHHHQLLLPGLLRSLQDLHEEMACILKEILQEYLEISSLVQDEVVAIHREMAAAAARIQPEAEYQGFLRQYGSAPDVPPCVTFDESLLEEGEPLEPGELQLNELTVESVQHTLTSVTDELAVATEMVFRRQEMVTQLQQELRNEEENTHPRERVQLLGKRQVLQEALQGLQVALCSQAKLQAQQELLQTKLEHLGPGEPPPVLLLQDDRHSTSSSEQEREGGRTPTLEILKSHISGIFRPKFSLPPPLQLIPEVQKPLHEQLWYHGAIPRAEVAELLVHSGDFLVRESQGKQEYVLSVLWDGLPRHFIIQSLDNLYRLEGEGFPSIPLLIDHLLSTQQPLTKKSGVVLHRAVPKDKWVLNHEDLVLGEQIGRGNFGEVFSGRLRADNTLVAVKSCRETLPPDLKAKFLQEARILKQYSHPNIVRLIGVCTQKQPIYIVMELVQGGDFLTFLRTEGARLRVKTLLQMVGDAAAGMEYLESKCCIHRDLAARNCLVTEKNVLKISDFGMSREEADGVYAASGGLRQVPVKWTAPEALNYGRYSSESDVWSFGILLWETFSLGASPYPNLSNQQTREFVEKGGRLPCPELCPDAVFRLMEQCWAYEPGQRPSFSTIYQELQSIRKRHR
Take `CCCN(CCS(C)(=O)=O)Cc1ccc(-c2ccc3ncnc(Nc4ccc(OCc5cccc(F)c5)c(Cl)c4)c3c2)o1`: the inhibition (usually the drop in the measured response relative to a control, in per cent) is 1.43%.

The compound `Cc1ccc2c(-c3ccnc(Nc4ccccc4)n3)c(-c3ccc(F)cc3)nn2n1` displayed an inhibition of 5.64%. The same measure for `Fc1ccc(-c2cc(-c3c[nH]nc3-c3ccccn3)ccn2)cc1`: 3.31%.

In turn, `FC(F)(F)c1cccc(-c2nn3ncccc3c2-c2ccnc(Nc3ccc4c(c3)OCCO4)n2)c1` came in with an inhibition of 3.62%. Compound `N#Cc1c(NC(=O)CN2CCOCC2)sc2c1CCCC2` displayed an inhibition of 6.23%. Compound `c1ccc(COc2ccc(Nc3ncnc4ccc(-c5ccco5)cc34)cc2)cc1` yielded an inhibition of 1.74%. The compound `Fc1ccc(-c2nn3ccccc3c2-c2ccncc2)cc1` returned an inhibition of 0.96%. Next, `Cc1cccc(Nc2ncc(-c3ccccc3)o2)c1`: 3.44%; `COc1cc2c(cc1Nc1nc(Nc3ccsc3C(N)=O)c3cc[nH]c3n1)N(C(=O)CN(C)C)CCC2(C)C`: 79.4%; `c1cc(-c2cnn3nc(N4CCOCC4)ccc23)nc(NC2CC2)n1`: 4.53%. Turning to `CC(=O)NCc1cccc(C#Cc2cncnc2Nc2ccc(OCc3cccc(F)c3)c(Cl)c2)c1`, the inhibition was 0.52%. Regarding `CC(=O)Nc1cccc(C#Cc2cncnc2Nc2ccc(OCc3cccc(F)c3)c(Cl)c2)c1`, the inhibition turned out to be 3.58%. `Nc1nc(-c2cccc(Cl)c2)c(-c2ccc3ncccc3n2)s1`: the inhibition turned out to be 4.47%.

As for `COc1ccc(-c2oc3ncnc(N)c3c2-c2ccc(NC(=O)Nc3cc(C(F)(F)F)ccc3F)cc2)cc1`, the inhibition stood at 17.1%. Turning to `CC(C)(CO)CNC(=O)c1ccc2c(c1)/C(=N/Nc1ccc(S(N)(=O)=O)cc1)C(=O)N2`, the inhibition was determined as 0.22%. Regarding `CCNC(=O)O[C@H]1CN[C@H](C#Cc2cc3ncnc(Nc4ccc(OCc5cccc(F)c5)c(Cl)c4)c3s2)C1`, the inhibition was determined as 3.23%.
